Test [1] has as its target Rap guanine nucleotide exchange factor 3 (Homo sapiens) (UniProt O95398). The test is described as follows: Confirmatory qHTS for antagonist of cAMP-regulated guanine nucleotide exchange factor 3 (EPAC1) (AID 1645880).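 For activity, negative = inhibition: plate controls were DMSO only for no effect and full effect of the ATA control for full effect.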 Note: nearly all actives have a fitted effect of over 55% in size. Note: potency is the fitted concentration of half-maximal effect. The following applies: EPAC1 Rap1B-BODIPY-GDP exchange, fluorescence; activity, negative = inhibition: at 115 µM (top of the series). A digest of the protocol:
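Nucleotide exchange uses 100 nM EPAC1, 250 nM RAP1B-BODIPY-GDP and 50 uM GDP, with compounds in a concentration-titration series. After 5 min at room temperature, fluorescence (480 nm ex/540 nm em) is read every 5 min for 30 min. Data are normalized to control ATA and DMSO.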

Test [2] concerns the target Rap guanine nucleotide exchange factor 4 (Homo sapiens) (UniProt Q8WZA2). The test is described as follows: Confirmatory qHTS for agonist of cAMP-regulated guanine nucleotide exchange factor 4 (EPAC2) (AID 1645884;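 note: nucleotide exchange releases bodipy-GDP from Rap1 and this lowers its fluorescence; nearly all actives have a fitted effect of over 65% in size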; note: potency is the fitted concentration of half-maximal effect; for activation: % is set by controls: 0 for no effect and ±100 for the full control effect). (In general: In qHTS, concentration-response curves come from the screen itself.)
The target is the same in test [3]. The test is described as follows: Confirmatory qHTS for antagonist of cAMP-regulated guanine nucleotide exchange factor 4 (EPAC2) (AID 1645885). For activity change, negative = inhibition: % is set by controls: 0 for no effect and ±100 for the full control effect. Note: nearly all actives have a fitted effect of over 25% in size.
The target in test [4] is Rap guanine nucleotide exchange factor 3 (Homo sapiens) (UniProt O95398). The test is described as follows: Counterscreen qHTS for antagonist of cAMP-regulated guanine nucleotide exchange factor 3 (EPAC1) (AID 1645888). Note: % of control where 0% means no effect. A digest of the protocol: (§1)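 Measured: fluorescence of BODIPY-GDP bound to Rap1B, which falls as exchange proceeds. Conditions include 50 uM competing GDP, 5 and 30 min reads, and a later cAMP challenge for antagonist detection.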
Rap guanine nucleotide exchange factor 3 (Homo sapiens), sequence (O95398 whole entry, looked up): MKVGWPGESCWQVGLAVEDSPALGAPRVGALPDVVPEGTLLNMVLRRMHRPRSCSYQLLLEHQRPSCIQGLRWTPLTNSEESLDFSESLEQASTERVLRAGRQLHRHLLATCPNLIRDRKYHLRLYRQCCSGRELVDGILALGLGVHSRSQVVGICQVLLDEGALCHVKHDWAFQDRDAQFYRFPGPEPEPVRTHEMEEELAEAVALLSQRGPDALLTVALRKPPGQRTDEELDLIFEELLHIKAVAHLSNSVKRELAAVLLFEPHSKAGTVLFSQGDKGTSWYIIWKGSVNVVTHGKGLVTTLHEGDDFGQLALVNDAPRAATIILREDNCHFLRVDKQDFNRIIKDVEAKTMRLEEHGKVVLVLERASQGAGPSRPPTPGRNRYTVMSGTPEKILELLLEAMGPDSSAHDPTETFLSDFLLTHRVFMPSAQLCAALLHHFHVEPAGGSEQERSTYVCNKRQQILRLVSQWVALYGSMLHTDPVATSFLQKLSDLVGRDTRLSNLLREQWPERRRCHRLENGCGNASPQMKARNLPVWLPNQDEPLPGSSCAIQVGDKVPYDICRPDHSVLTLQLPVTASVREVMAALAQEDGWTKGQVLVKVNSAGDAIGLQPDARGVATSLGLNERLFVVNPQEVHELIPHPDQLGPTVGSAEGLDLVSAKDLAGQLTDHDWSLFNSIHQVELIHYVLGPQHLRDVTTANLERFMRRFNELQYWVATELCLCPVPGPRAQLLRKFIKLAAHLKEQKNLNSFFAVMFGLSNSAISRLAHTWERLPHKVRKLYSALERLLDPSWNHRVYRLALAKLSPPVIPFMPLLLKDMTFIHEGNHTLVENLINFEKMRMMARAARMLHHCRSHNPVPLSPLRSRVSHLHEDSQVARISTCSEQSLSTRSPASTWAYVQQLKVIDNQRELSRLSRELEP

The target is the same in test [5]. The test is described as follows: Counterscreen qHTS for agonist of cAMP-regulated guanine nucleotide exchange factor 3 (EPAC1) (AID 1645889). For activation: % of control where 0% means no effect. Note: nearly all actives have a fitted effect of over 40% in size. Note: potency is the fitted concentration of half-maximal effect. A digest of the protocol: as §1
On the technique in general: A counterscreen serves to expose hits that act by an unwanted route or on another target.

A short description of test [6]: qHTS for Inhibitors of the vitamin D receptor (VDR): Hit Validation using a Texas Red Assay (AID 602201). Note: % is set by controls: 0 for no effect and ±100 for the full control effect. The essentials:
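Fluorescence polarization (Ex 595/Em 615 nm) of Texas Red (7 nM) with 1.5 uM VDR-LBD and LG19078 (final concentrations). Compounds were incubated for 2 hours at room temperature.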

Molecules are shown by their SMILES. Records with an inconclusive call do not appear. Calls of active or inactive are those of the source. Calls come from the whole dose curve; as a rule, active = well fitted curve in the direction sought with a large enough effect; inconclusive = small, poorly fitted or top-dose-only effect, or another doubt; inactive = no such curve, though single readings can be large; an effect the other way counts as inactive or inconclusive.

Rap guanine nucleotide exchange factor 4 (Homo sapiens), sequence (Q8WZA2 whole entry, looked up): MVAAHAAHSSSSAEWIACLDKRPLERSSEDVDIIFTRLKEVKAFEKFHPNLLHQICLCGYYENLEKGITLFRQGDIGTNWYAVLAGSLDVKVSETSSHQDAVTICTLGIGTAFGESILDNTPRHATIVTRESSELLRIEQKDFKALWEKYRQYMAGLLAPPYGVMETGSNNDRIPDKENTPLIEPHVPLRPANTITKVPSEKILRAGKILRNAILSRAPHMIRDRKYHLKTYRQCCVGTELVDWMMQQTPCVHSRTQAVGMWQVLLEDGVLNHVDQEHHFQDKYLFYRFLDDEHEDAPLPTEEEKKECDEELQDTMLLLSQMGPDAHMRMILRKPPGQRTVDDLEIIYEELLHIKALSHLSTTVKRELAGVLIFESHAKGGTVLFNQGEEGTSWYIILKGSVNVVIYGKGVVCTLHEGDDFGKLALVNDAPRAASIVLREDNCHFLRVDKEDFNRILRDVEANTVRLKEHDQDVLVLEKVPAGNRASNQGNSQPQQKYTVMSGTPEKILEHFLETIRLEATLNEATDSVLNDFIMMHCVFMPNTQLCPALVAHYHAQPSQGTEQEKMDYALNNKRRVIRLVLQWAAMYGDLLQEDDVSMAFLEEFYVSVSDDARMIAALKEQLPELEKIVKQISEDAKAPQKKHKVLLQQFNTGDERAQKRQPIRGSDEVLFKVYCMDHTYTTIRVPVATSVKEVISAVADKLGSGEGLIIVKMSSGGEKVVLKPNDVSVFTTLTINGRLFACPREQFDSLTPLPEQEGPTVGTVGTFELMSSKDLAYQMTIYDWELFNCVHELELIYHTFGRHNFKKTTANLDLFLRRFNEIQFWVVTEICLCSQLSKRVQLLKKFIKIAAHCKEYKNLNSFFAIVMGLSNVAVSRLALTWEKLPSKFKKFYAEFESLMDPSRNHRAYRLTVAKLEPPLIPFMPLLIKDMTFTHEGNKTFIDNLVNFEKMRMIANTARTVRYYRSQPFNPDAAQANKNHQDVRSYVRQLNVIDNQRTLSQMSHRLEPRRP

For `CC(=O)Nc1sc2c(c1-c1nc3ccccc3s1)CN(C(C)C)CC2`, the Potency result in test [1] and in test [3] was “inactive” throughout. The activation in test [2] is 18.6% [at 17.1 µM, percent relative to cAMP agonist control] (inactive). Besides, the activity change, negative = inhibition in test [4] is 28.4% [at 30.8 µM] (inactive). In test [5], the Potency was 10 µM (active).
As to `CCCN1C(=O)c2cccc3c(N4CCCCC4)ccc(c23)C1=O`, the Potency result in test [1], in test [3] and in test [4] was “inactive” each time. The Potency in test [2] is 100 µM (active); in test [5], 39.8 µM (active).
With `COC(=O)c1c(NC(=O)c2ccc(S(=O)(=O)N(C)C3CCCCC3)cc2)sc2c1CCN(C)C2`, the Potency entry in test [1], in test [2], in test [3] and in test [4] was “inactive” each time. The Potency in test [5] is 89.1 µM (active).
Take `COc1ccccc1CNc1cc(C)nc2nc(-c3ccc(C)cc3)nn12`: the Potency entry in test [1], in test [2], in test [3], in test [4] and in test [5] was “inactive” throughout.
Regarding `COc1ccc2oc(C)c(C(=O)c3ccccc3)c2c1`, the Potency entry in test [1] and in test [3] was “inactive” in each case. The activation in test [2] is 5.91% [at 17.1 µM, percent relative to cAMP agonist control] (inactive); in test [5], 7.36% [at 30.8 µM] (inactive). In test [4], the activity change, negative = inhibition was 1.7% [at 30.8 µM] (inactive).
For the compound `O=C(O)c1cccc(-c2ccc(/C=c3/sc4nc5ccccc5n4c3=O)o2)c1`, the Potency result in test [1], in test [2], in test [3], in test [4] and in test [5] was “inactive” each time.
For `Cc1ccc(Nc2cc(C)nc3c(C)ccc([N+](=O)[O-])c23)cc1`, the Potency result in test [1] and in test [3] was “inactive” throughout. The activation in test [2] was 6.25% [at 17.1 µM, percent relative to cAMP agonist control] (inactive). Further, in test [4], the activity change, negative = inhibition was 4.53% [at 30.8 µM] (inactive).
Regarding `COc1ccc(O)c(C(=O)c2cc(SCC(=O)O)c3nc4sc5c(c4c(=O)n3c2)CCCC5)c1`, the Potency in test [1] was 23.9 µM (active). The Potency entry in test [2], in test [3], in test [4] and in test [5] was “inactive” each time.
Turning to `CC(C)CCn1c(Oc2ccccc2F)nc2c1c(=O)n(C)c(=O)n2C`, the Potency entry in test [1], in test [2], in test [3], in test [4] and in test [5] was “inactive” each time.
As to `COc1ccc(N=Cc2sc(O)c3ccccc23)cc1`, the Potency entry in test [1] and in test [3] was “inactive” in each case. The activation is 2.81% [at 17.1 µM, percent relative to cAMP agonist control] (inactive) in test [2] and 29% [at 30.8 µM] (inactive) in test [5]. Moreover, in test [4], the activity change, negative = inhibition is 46.8% [at 30.8 µM] (inactive).
On to `CCN(CC)c1ccc2cc(C=O)c(=O)oc2c1`, for which the Potency result in test [1] and in test [3] was “inactive” throughout. Further, the activation in test [2] is 6.38% [at 17.1 µM, percent relative to cAMP agonist control] (inactive). Moreover, in test [4], the activity change, negative = inhibition is 96.9% [at 30.8 µM] (inactive). The Potency in test [5] is 12.6 µM (active).
For the compound `CCOC(=O)c1sc2nc3c(SCC(=O)O)cc(C(=O)c4cc(F)ccc4O)cn3c(=O)c2c1C`, the Potency in test [1] was 9.53 µM (active). Besides, the Potency result in test [2], in test [3], in test [4] and in test [5] was “inactive” each time.
As to `Cc1ccccc1-n1c(O)c(/C=C/C=Nc2ccccc2)c(=O)[nH]c1=O`, the Potency entry in test [1], in test [3] and in test [4] was “inactive” throughout. Besides, the figures for the Potency in test [2] and in test [5] were 112 µM (active) and 39.8 µM (active), respectively.
Take `COc1cc(/C=C2/C(=O)c3cccc([N+](=O)[O-])c3C2=O)c(Br)cc1O`: the Potency result in test [6], in test [2] and in test [4] was “inactive” throughout. In addition, the results for the Potency in test [1] and in test [5] were 23.9 µM (active) and 31.6 µM (active), respectively. Besides, the outcome in test [3] is “inactive; activator; fitted 0.0301 uM [at 12.7 µM]”.
Consider `CCC(C)n1c(=N)c(C#N)cc2c(=O)n3ccccc3nc21` (stereo not given), for which the Potency entry in test [1] and in test [3] was “inactive” each time. In addition, the activation is -1.22% [at 17.1 µM, percent relative to cAMP agonist control] (inactive) in test [2] and -4.07% [at 30.8 µM] (inactive) in test [5]. Moreover, in test [4], the activity change, negative = inhibition was -20.2% [at 30.8 µM] (inactive).

(Values after PubChem BioAssay (NCATS).)
